According to PubChem BioAssay (Tox21):
Values joined by “and” are separate entries in the source; they are usually repeats but may differ in a detail not shown here. Identical values can stand only once. Some compounds were tested as several samples or in several runs, with calls that do not always agree. Active and inactive are the calls of the source. Where a call stands in place of a potency, no number is given. Unless noted, the call rests on the fitted dose curve; in most records, active means well fitted curve in the direction sought with a large enough effect in the repeat runs; inconclusive means weak or mixed curves; inactive means no such curve, though single readings can be large; an effect the other way counts as inactive or inconclusive.

Experiments:
[1] = qHTS assay to identify small molecule antagonists of the thyroid receptor (TR) signaling pathway (AID 743065); conditions: GH3.TRE-Luc, T3-stimulated luciferase inhibition, 23.5 h; series mostly up to 70.3 µM; further: nearly all actives have a fitted effect of over 55% in size; further: potency means the concentration at half of the fitted maximal effect
How it was run: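 GH3.TRE-Luc rat pituitary cells carrying two TR response elements driving luciferase were plated for 4 h, given compound plus 1 nM T3 (final), and incubated 23.5 h at 37 C. ONE-Glo luminescence measured reporter inhibition; CellTiter-Fluor fluorescence tracked cytotoxicity.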

[2] = system: thyroid hormone receptor (rat, GH3 cells); assay: qHTS assay to identify small molecule agonists of the thyroid receptor (TR) signaling pathway (AID 743066; calls by dose curve); conditions: GH3.TRE-Luc cells, TR agonist luciferase, 24 h; series mostly up to 83.9 µM
[3] = qHTS assay to identify small molecule antagonists of the estrogen receptor alpha (ER-alpha) signaling pathway - cell viability counter screen (AID 743074; calls by dose curve;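 further: HEK293 cells carrying ER-alpha-UAS-bla reporter stimulated with 17beta-estradiol; nearly all actives have a fitted effect of over 45% in size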; further: potency means the concentration at half of the fitted maximal effect); conditions: ERalpha-bla HEK293 viability, CellTiter-Glo luminescence, 18 h; series mostly up to 69.4 µM
[4] = qHTS assay to identify small molecule antagonists of the estrogen receptor alpha (ER-alpha) signaling pathway using the BG1 cell line - cell viability counter screen (AID 743081); conditions: BG1Luc4E2 viability, CellTiter-Fluor, 22 h; series mostly up to 70.3 µM;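 further: compound given together with 17beta-estradiol as the ER stimulus; nearly all actives have a fitted effect of over 45% in size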; further: potency means the concentration at half of the fitted maximal effect
Aromatase (Homo sapiens) = Aromatase (Homo sapiens) (UniProt P11511); assay: qHTS assay to identify aromatase inhibitors (AID 743083); conditions: MCF-7 aro ERE, testosterone-driven ERE luciferase, 24 h; series mostly up to 70.3 µM; further: nearly all actives have a fitted effect of over 55% in size; further: potency means the concentration at half of the fitted maximal effect
[5] = target: Estrogen receptor (Homo sapiens) (UniProt P03372); assay: qHTS assay to identify small molecule agonists of the estrogen receptor alpha (ER-alpha) signaling pathway (AID 743075; calls by dose curve;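 further: HEK293 GripTite cells with ER-alpha and UAS-driven beta-lactamase reporter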; further: potency means the concentration at half of the fitted maximal effect); conditions: HEK293 ER-alpha-UAS-bla, beta-lactamase FRET ratio, 18 h; series mostly up to 70.1 µM
[6] = target: Estrogen receptor (Homo sapiens) (UniProt P03372); assay: qHTS assay to identify small molecule agonists of the estrogen receptor alpha (ER-alpha) signaling pathway using the BG1 cell line (AID 743079); conditions: BG1Luc4E2 cells, ERE-luciferase agonist, 22 h; activation: at 70.3 µM (top of the series); further: nearly all actives have a fitted effect of over 20% in size; further: potency means the concentration at half of the fitted maximal effect
[7] = qHTS assay to identify small molecule antagonists of the estrogen receptor alpha (ER-alpha) signaling pathway using the BG1 cell line (AID 743080; calls by dose curve;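 further: BG1 cells stimulated with 17beta-estradiol alongside compound; nearly all actives have a fitted effect of over 25% in size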; further: potency means the concentration at half of the fitted maximal effect); conditions: BG1Luc4E2 ERE-luciferase antagonist mode, luminescence; series mostly up to 70.3 µM
How it was run: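 Seeding, 24 h rest, compound transfer from DMSO, 17beta-estradiol addition, 21.5 h incubation, CellTiter-Fluor (30 min, 37 C), then ONE-Glo (30 min, room temperature): this sequence was run on BG1-Luc-4E2 reporter cells.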

[8] = qHTS assay to identify aromatase inhibitors - cell viability counter screen (AID 743084); conditions: MCF-7 aro ERE viability, CellTiter-Fluor, 24 h; series mostly up to 70.3 µM;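 further: cells stimulated with testosterone during compound exposure; nearly all actives have a fitted effect of over 55% in size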; further: potency means the concentration at half of the fitted maximal effect
[9] = target: Estrogen receptor (Homo sapiens) (UniProt P03372); assay: qHTS assay to identify small molecule antagonists of the estrogen receptor alpha (ER-alpha) signaling pathway (AID 743069; active means well fitted curve in the direction sought with a large enough effect in the signal ratio in the repeat runs, not every such curve was filed as active; inconclusive means weak or mixed curves, or effect the other way; inactive means no such curve, though single readings can be large or run the other way; the % refers to the signal ratio; further: potency means the concentration at half of the fitted maximal effect); conditions: HEK293 ER-alpha-UAS-bla, beta-lactamase ratio, antagonist mode; series mostly up to 69.4 µM
How it was run: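 A 17beta-estradiol challenge was applied right after compound transfer to ER-alpha-UAS-bla HEK293 cells previously kept in charcoal-stripped serum. Plates stood 18 hr at 37C and 5% CO2; fluorescence was read following 2 hr FRET substrate loading at room temperature.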

Chain of Aromatase (Homo sapiens) (P11511 whole entry, looked up): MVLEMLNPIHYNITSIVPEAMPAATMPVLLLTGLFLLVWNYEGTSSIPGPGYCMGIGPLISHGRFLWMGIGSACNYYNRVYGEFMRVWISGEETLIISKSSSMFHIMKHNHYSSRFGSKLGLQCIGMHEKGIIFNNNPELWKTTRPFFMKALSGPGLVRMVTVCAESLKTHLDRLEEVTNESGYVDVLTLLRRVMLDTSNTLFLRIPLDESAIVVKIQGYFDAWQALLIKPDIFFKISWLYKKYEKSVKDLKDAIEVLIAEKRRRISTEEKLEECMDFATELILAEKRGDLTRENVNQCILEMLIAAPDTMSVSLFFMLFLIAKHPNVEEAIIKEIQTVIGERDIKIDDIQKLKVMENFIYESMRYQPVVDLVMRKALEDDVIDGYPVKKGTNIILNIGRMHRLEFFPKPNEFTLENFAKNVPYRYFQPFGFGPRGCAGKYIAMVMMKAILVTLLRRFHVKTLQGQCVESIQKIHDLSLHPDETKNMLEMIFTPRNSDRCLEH
Chain of Estrogen receptor (Homo sapiens) (P03372 whole entry, looked up): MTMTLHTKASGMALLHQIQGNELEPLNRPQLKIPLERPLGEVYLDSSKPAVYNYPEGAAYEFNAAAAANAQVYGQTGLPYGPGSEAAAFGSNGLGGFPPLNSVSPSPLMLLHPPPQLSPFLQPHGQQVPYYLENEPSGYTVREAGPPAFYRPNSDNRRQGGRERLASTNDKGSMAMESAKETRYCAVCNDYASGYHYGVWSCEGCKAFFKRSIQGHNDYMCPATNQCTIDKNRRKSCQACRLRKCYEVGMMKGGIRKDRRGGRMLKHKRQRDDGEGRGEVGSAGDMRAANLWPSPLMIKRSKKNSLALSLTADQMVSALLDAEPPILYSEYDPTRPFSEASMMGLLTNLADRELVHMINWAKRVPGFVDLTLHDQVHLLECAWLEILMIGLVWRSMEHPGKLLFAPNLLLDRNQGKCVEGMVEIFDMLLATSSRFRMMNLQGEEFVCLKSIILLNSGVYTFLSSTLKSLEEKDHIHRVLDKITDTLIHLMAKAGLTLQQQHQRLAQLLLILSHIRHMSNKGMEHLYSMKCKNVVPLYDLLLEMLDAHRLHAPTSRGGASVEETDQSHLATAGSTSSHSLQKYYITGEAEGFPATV

| SMILES | Potency [1] | Potency [2] | Potency [3] | Potency [4] | Potency (Aromatase (Homo sapiens)) | Potency [5] | Potency [6] | Potency [7] | Potency [8] | Potency [9] |
| --- | --- | --- | --- | --- | --- | --- | --- | --- | --- | --- |
| Nc1c(Cl)c(Cl)c(Cl)c(Cl)c1Cl | inactive | inactive | inactive | inactive | inactive | – | – | – | – | – |
| COP(=S)(NC(C)C)Oc1ccc(C)cc1[N+](=O)[O-] (stereo unspecified) | inactive | inactive | inactive | inactive | – | 5.49 µM [inconclusive] (active) | 1.93 µM (active) | 38.6 µM (active) | inactive | – |
| O=Cc1ccccc1 | inactive | inactive | inactive | inactive | – | – | – | – | – | – |
| O=C1C2(Cl)C3(Cl)C4(Cl)C(Cl)(Cl)C5(Cl)C3(Cl)C1(Cl)C5(Cl)C24Cl (stereo unspecified) | 9.53 µM (active) and 11.7 µM (active) | inactive | 54 µM (active) | inactive | 26.9 µM (active) and 52.2 µM (active) | – | – | – | 26.9 µM (active) and 52.2 µM (active) | – |
| CC(C)(C)c1ccc(OP(=O)(Oc2ccccc2)Oc2ccccc2)cc1 | 27.5 µM (active) | inactive | inactive | inactive | inactive | inactive | – | inactive | inactive | – |
| [Cl-].[Cl-].[Cl-].[Yb+3] | inactive | inactive | inactive | inactive | inactive | – | – | – | inactive | – |
| COCCC#N | inactive | inactive | inactive | inactive | inactive | – | – | – | inactive | – |
| CN1C(=O)[C@@H](NC(=O)c2cc3ccccc3[nH]2)N=C(c2ccccc2)c2ccccc21 | 5.96 µM (active) | inactive | inactive | inactive | – | – | – | – | – | – |
| CC1CCCC1 | inactive | inactive | inactive | inactive | inactive | – | – | – | inactive | – |
| CCNS(=O)(=O)C(F)(F)C(F)(F)C(F)(F)C(F)(F)C(F)(F)C(F)(F)C(F)(F)C(F)(F)F | inactive | inactive | inactive | inactive | inactive | – | – | – | inactive | – |
| Cc1ccc(C)c2ccccc12 | inactive | inactive | inactive | inactive | inactive | – | – | – | inactive | – |
| CCCCn1cc[n+](C)c1 (tested in a mixture with another compound) | inactive | inactive | inactive | inactive | inactive | – | – | – | inactive | – |
| CCCC[N+]1(C)CCCC1 (tested in a mixture with another compound) | inactive | inactive | inactive | inactive | inactive | – | – | – | inactive | – |
| N#CC(C#N)=NNc1cccc(Cl)c1 | 0.969 µM (active) | – | – | 5.45 µM (active) | 2.73 µM (active) | – | – | 2.17 µM (active) | 9.69 µM (active) | 0.692 µM [inconclusive] (active) |
| O=C(N[C@@H]1N=C(c2ccccc2F)c2cccc3c2N(CC3)C1=O)c1cc2ccccc2[nH]1 | 6.68 µM (active) | inactive | – | – | – | – | – | – | inactive | – |
| O=S1(=O)OCC2C(CO1)C1(Cl)C(Cl)=C(Cl)C2(Cl)C1(Cl)Cl (stereo unspecified) | 48.6 µM (active) | – | – | inactive | 54.5 µM (active) | inactive | inactive | – | 61.1 µM (active) | inactive |
| CCCCCON=O | inactive | inactive | – | inactive | inactive | – | – | – | inactive | – |
| O=S1OCC2C(CO1)C1(Cl)C(Cl)=C(Cl)C2(Cl)C1(Cl)Cl (stereo unspecified) | 61.2 µM (active) and 61.1 µM (active) | – | inactive | inactive | 27.3 µM (active) | 43.7 µM [inconclusive] (active) and inactive | 1.94 µM (active) | 61.2 µM (active) and 61.1 µM (active) | 48.6 µM (active) | inactive |
| N#Cc1c2ccccc2cc2ccccc12 | inactive | inactive | inactive | – | inactive | – | – | – | – | – |
| C1=CCC=C1 | inactive | inactive | inactive | inactive | – | – | – | – | inactive | – |
| [C-]1=CC=CC1.[Cl][Zr+2][Cl].c1cc[cH-]c1 | inactive | inactive | inactive | inactive | – | – | – | – | inactive | – |
